Assay results published in PubChem BioAssay (Tox21).
“And” between values parts separate entries of the source, which are not always exact repeats. Identical values can stand only once. Records with an inconclusive call do not appear. Where a call stands in place of a potency, no number is given. The source holds several records for some structures; these can differ, active in one and inactive in another. The source made the active and inactive calls. Unless noted, calls follow the shape of the dose curve; as a rule, active = well fitted curve in the direction sought with a large enough effect in the repeat runs; inconclusive = weak or mixed curves; inactive = no such curve, though single readings can be large; an effect the other way counts as inactive or inconclusive. Residues, ends and D or L forms follow the SMILES beside them.

Experiments:
[1] = qHTS assay to identify small molecule antagonists of the glucocorticoid receptor (GR) signaling pathway - cell viability counter screen (AID 720693); also: nearly all actives have a fitted effect of over 55% in size
[2] = qHTS assay for identifying genotoxic compounds that show differential cytotoxicity against isogenic chicken DT40 cell lines with known DNA damage response pathways - wild type cell line (AID 743012); also: nearly all actives have a fitted effect of over 60% in size; also: potency is read from the fitted curve at half-maximal effect
Outline: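 Endpoint: CellTiter-Glo luminescence, 30 min RT. Cells: wild type DT40, 300/well. Exposure: compounds in DMSO, 40 h, 37 C/5% CO2, after ~0.5 h pre-incubation.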

[3] = qHTS assay for identifying genotoxic compounds that show differential cytotoxicity against isogenic chicken DT40 cell lines with known DNA damage response pathways - Rev3 mutant cell line (AID 743014); also: nearly all actives have a fitted effect of over 55% in size; also: potency is read from the fitted curve at half-maximal effect
[4] = qHTS assay for identifying genotoxic compounds that show differential cytotoxicity against isogenic chicken DT40 cell lines with known DNA damage response pathways - Rad54/Ku70 mutant cell line (AID 743015); also: nearly all actives have a fitted effect of over 60% in size; also: potency is read from the fitted curve at half-maximal effect
[5] = qHTS assay to identify small molecule antagonists of the androgen receptor (AR) signaling pathway - cell viability counter screen (AID 743033; also: nearly all actives have a fitted effect of over 45% in size)
[6] = qHTS assay to identify small molecule antagonists of the androgen receptor (AR) signaling pathway using the MDA cell line - cell viability counter screen (AID 743041; also: nearly all actives have a fitted effect of over 45% in size; also: potency is read from the fitted curve at half-maximal effect)
Outline: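 Cytotoxicity counter screen: MDA-kb2 AR-luc cells, compound + R1881, 16 h, 37C, 0% CO2; CellTiter-Fluor added at 15.5 h, fluorescence read after 30 min.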

[7] = target: Androgen receptor (Homo sapiens) (UniProt P10275); test: qHTS assay to identify small molecule antagonists of the androgen receptor (AR) signaling pathway (AID 743035; active = well fitted inhibition curve with a large enough effect in the signal ratio in the repeat runs, not every such curve was filed as active; the % refers to the signal ratio)
Outline: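 R1881 agonist challenge of a HEK293 UAS-beta-lactamase AR reporter line in the presence of compound (16 h, 37C); signal taken as FRET fluorescence after 2 h with LiveBLAzer B/G substrate at room temperature.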

[8] = target: Androgen receptor (Homo sapiens) (UniProt P10275); test: qHTS assay to identify small molecule agonists of the androgen receptor (AR) signaling pathway (AID 743036; active = well fitted activation curve with a large enough effect in the signal ratio in the repeat runs, with a control signal flat, not every such curve was filed as active; the % refers to the signal ratio)
Outline: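 Quantitative HTS of the Tox21 10K library in HEK293 cells bearing a stably integrated UAS-controlled beta-lactamase reporter. Compound exposure lasted 16 h at 37C. Reporter activity was detected by FRET substrate fluorescence after 2 h at room temperature.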

[9] = target: Androgen receptor (Homo sapiens) (UniProt P10275); test: qHTS assay to identify small molecule agonists of the androgen receptor (AR) signaling pathway using the MDA cell line (AID 743040; also: nearly all actives have a fitted effect of over 20% in size; also: potency is read from the fitted curve at half-maximal effect)
Outline: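 Luciferase read-out, ONE-Glo, 30 min RT. Cells: MDA-kb2 AR-luc, MMTV promoter with AR and GR response elements. Compound exposure 16 h, 37C, 0% CO2, after 5 h pre-incubation. qHTS agonist mode.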

[10] = target: Androgen receptor (Homo sapiens) (UniProt P10275); test: qHTS assay to identify small molecule antagonists of the androgen receptor (AR) signaling pathway using the MDA cell line (AID 743042; also: nearly all actives have a fitted effect of over 55% in size)
Outline: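 MDA-kb2 breast carcinoma cells carrying MMTV-luciferase (AR/GR responsive) were co-treated with compounds and the agonist R1881 for 16 h at 37C. Inhibition read as ONE-Glo luminescence; CellTiter-Fluor fluorescence measured in parallel for cytotoxicity.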

Sequence of Androgen receptor (Homo sapiens) (P10275 whole entry, looked up): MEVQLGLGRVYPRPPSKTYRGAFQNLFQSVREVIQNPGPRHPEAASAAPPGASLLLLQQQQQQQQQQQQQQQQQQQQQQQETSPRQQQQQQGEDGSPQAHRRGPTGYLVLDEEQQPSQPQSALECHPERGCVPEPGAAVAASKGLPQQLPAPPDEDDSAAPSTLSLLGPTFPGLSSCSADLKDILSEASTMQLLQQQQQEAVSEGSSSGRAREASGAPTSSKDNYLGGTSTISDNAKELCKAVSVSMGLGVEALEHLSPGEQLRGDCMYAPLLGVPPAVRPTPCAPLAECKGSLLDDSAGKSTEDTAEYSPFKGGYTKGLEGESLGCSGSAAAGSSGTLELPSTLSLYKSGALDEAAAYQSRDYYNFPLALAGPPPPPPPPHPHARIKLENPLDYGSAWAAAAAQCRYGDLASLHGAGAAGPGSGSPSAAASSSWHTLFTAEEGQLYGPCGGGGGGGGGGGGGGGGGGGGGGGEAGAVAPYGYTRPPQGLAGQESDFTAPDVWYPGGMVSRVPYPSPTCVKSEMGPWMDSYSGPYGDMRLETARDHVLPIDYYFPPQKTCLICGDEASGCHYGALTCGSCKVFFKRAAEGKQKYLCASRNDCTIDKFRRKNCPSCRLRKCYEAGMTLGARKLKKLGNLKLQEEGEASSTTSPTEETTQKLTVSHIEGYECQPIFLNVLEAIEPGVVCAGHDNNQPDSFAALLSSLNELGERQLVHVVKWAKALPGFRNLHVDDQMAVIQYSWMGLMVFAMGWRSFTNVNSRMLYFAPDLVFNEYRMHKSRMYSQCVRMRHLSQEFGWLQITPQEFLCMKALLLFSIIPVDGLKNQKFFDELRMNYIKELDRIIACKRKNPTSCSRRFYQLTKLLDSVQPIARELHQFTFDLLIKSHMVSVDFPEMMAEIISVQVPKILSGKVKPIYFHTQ

Compound	Potency [1]	Potency [2]	Potency [3]	Potency [4]	outcome [5]	Potency [6]	outcome [7]	outcome [8]	Potency [9]	outcome [10]
O=C(O)c1[nH]n(-c2ccc(S(=O)(=O)O)cc2)c(=O)c1N=Nc1ccc(S(=O)(=O)O)cc1	inactive	inactive	inactive	inactive	inactive	15 µM (active) and 61.3 µM (active) and 57.1 µM (active)				
O=C(O)c1cccnc1	inactive	inactive	inactive	inactive	inactive	inactive				
O=C(O)CCC(=O)O	inactive	inactive	inactive	inactive	inactive	inactive				
CCCC(CCC)C(=O)O	inactive	inactive	inactive	inactive	inactive	inactive				
Cc1ccc(C)c(OCCCC(C)(C)C(=O)O)c1	inactive	inactive	inactive	inactive	inactive	inactive	inactive	inactive	inactive	inactive
CC(=O)NS(=O)(=O)c1ccc(N)cc1	inactive	inactive	inactive	inactive	inactive	inactive				
CCCCC(CC)COC(=O)/C=C/c1ccc(OC)cc1 (stereo not given)	inactive	inactive	inactive	inactive	inactive	inactive	inactive	inactive	inactive	inactive
COc1c2occc2cc2ccc(=O)oc12	inactive	inactive	inactive	inactive	inactive	inactive				
O=C(O)CCCCCCCC(=O)O	inactive	inactive	inactive	inactive	inactive	inactive				
O=C(C1CCCCC1)N1CC(=O)N2CCc3ccccc3C2C1 (stereo not given)	inactive	inactive	inactive	inactive	inactive	inactive				
Cc1cc(=O)n(-c2ccccc2)n1C	inactive	inactive	inactive	inactive	inactive	inactive	inactive	inactive	inactive	inactive
O=C(O)CS	inactive	inactive and 61.6 µM (active)	inactive and 43.6 µM (active)	inactive and 12.3 µM (active)	inactive	inactive				
CC(C)[C@@H]1CC[C@@H](C)C[C@H]1O	inactive	inactive	inactive	inactive	inactive	inactive	inactive	inactive	inactive	inactive
CC(O)C(=O)O (stereo not given)	inactive	inactive	inactive	inactive	inactive	inactive				
Cc1ccc(O)cc1	inactive	inactive	inactive	inactive	inactive	inactive	inactive	inactive	inactive	inactive
C1N2CN3CN1CN(C2)C3	inactive	inactive	inactive	inactive	inactive	inactive	inactive	inactive	inactive	inactive
CNC[C@H](O)c1cccc(O)c1	inactive	inactive	inactive	inactive	inactive	inactive				
CCCN(CCC)S(=O)(=O)c1ccc(C(=O)O)cc1	inactive	inactive	inactive	inactive	inactive	inactive	inactive	inactive		inactive
CCCCC1C(=O)N(c2ccccc2)N(c2ccccc2)C1=O	inactive	inactive	inactive	inactive	inactive	inactive				
Cn1cc[nH]c1=S	inactive	inactive	inactive	inactive	inactive	inactive				
CC(C)(Oc1ccc(C2CC2(Cl)Cl)cc1)C(=O)O (stereo not given)	inactive	inactive	inactive	inactive	inactive	inactive	inactive	inactive	inactive	inactive
O=C(O)c1cccc([N+](=O)[O-])c1	inactive	inactive	inactive	inactive	inactive	inactive				
Nc1ccc(C(=O)O)cc1	inactive	inactive	inactive	inactive	inactive	inactive				
Nc1ccc(S(=O)(=O)c2ccc(N)cc2)cc1	inactive	inactive	inactive	inactive	inactive	inactive				

Compound	Potency [1]	Potency [2]	Potency [3]	Potency [4]	outcome [5]	Potency [6]	outcome [7]	outcome [8]	Potency [9]	outcome [10]
Cc1cc(=O)[nH]c(=S)[nH]1	inactive	inactive	inactive	inactive	inactive	inactive				
c1ccc2[nH]ccc2c1	inactive	inactive	inactive	inactive	inactive	inactive	inactive	inactive	inactive	inactive
Nc1ccc(O)c(C(=O)O)c1	inactive	inactive	inactive	inactive	inactive	inactive				
Cc1ccc(S(=O)(=O)NC(=O)NN2CCCCCC2)cc1	inactive	inactive	inactive and 68.6 µM (active)	inactive	inactive	inactive				
Oc1ccc(/C=C/c2cc(O)cc(O)c2)cc1	inactive	7.17 µM (active) and 30.6 µM (active)	7.17 µM (active) and 15.5 µM (active) and 21.7 µM (active)	9.02 µM (active) and 27.6 µM (active) and 30.6 µM (active)	inactive	inactive			6.92 µM (active) and 2.73 µM (active)	inactive
O=S(=O)(O)c1ccc2cc(O)ccc2c1	inactive	inactive	inactive	inactive	inactive	inactive				
O=C1NC(=O)c2ccccc21	inactive	inactive	inactive	inactive	inactive	inactive				
NS(=O)(=O)c1cc(C(=O)O)c(NCc2ccco2)cc1Cl	inactive	inactive	inactive	inactive	inactive	inactive				
CCCCCCCCCCCCCCCC(=O)O	inactive	11.9 µM (active) and inactive	inactive	inactive	inactive	inactive				
C/C=C/c1ccc(OC)cc1	inactive	inactive	inactive	inactive	inactive	inactive				
OCCc1ccccc1	inactive	inactive	inactive	inactive	inactive	inactive				
O=c1ccc2ccccc2o1	inactive	inactive	inactive	inactive	inactive	inactive				
O=C(c1ccccc1)C(O)c1ccccc1 (stereo not given)	inactive	inactive	inactive	inactive	inactive	inactive				
COC(=O)[C@H](Cc1ccccc1)NC(=O)[C@@H](N)CC(=O)O (H-Asp-Phe-OMe)	inactive	inactive	inactive	inactive	inactive	inactive				
O=C1CN(/N=C/c2ccc([N+](=O)[O-])o2)C(=O)N1	inactive	60.9 µM (active)	54.3 µM (active) and 68.6 µM (active)	60.9 µM (active)		15.6 µM (active) and 54.3 µM (active) and 48.6 µM (active)				
C[C@]12C=CC(=O)C=C1CC[C@@H]1[C@@H]2[C@@H](O)C[C@@]2(C)[C@H]1CC[C@]2(O)C(=O)CO	inactive	inactive	inactive		inactive	inactive				
Cc1cn([C@H]2C[C@H](N=[N+]=[N-])[C@@H](CO)O2)c(=O)[nH]c1=O	inactive				inactive	inactive				
NC(=O)c1cnccn1	inactive	inactive	inactive	inactive	inactive	inactive				
O=C(O)C(=O)O	inactive	inactive	inactive	inactive	inactive	inactive				
Nc1ccn([C@H]2CC[C@@H](CO)O2)c(=O)n1	inactive		24.3 µM (active)	53.5 µM (active) and 24.3 µM (active)	inactive	inactive				
NNC(=O)c1ccncc1	inactive	inactive	inactive	inactive	inactive	inactive				
Nc1ccc(S(=O)(=O)Nc2nccs2)cc1	inactive	inactive	inactive	inactive	inactive	inactive				
CC(O)CN(CCN(CC(C)O)CC(C)O)CC(C)O (stereo not given)	inactive	inactive	inactive	inactive	inactive	inactive				
O=c1cc[nH]c(=S)[nH]1	inactive	inactive	inactive	inactive	inactive	inactive				

Compound	Potency [1]	Potency [2]	Potency [3]	Potency [4]	outcome [5]	Potency [6]	outcome [7]	outcome [8]	Potency [9]	outcome [10]
CCOc1ccc(NC(=O)CC(C)O)cc1 (stereo not given)	inactive	inactive	inactive	inactive	inactive	inactive				
NC(=O)NC1NC(=O)NC1=O (stereo not given)	inactive	inactive	inactive	inactive	inactive	inactive				
O=S(=O)(O)NC1CCCCC1	inactive	inactive	inactive	inactive	inactive	inactive				
CCCNC(=O)NS(=O)(=O)c1ccc(Cl)cc1	inactive	inactive	inactive	inactive	inactive	inactive				
OC(Cn1cncn1)(Cn1cncn1)c1ccc(F)cc1F	inactive	inactive	inactive	inactive	inactive	inactive				
Cc1noc(NS(=O)(=O)c2ccc(N)cc2)c1C	inactive	inactive	inactive	inactive	inactive	inactive				
Cn1c(=O)c2[nH]cnc2n(C)c1=O	inactive				inactive	inactive				
CC(=O)Nc1nnc(S(N)(=O)=O)s1	inactive	inactive	inactive	inactive	inactive	inactive				
O=C(c1ccccc1)c1ccccc1	inactive				inactive	inactive	inactive	inactive		inactive
NC(N)=NC(=O)c1nc(Cl)c(N)nc1N	inactive	inactive	inactive	inactive	inactive	inactive				
N=C(N)c1ccc(OCCCCCOc2ccc(C(=N)N)cc2)cc1		1.88 µM (active) and 5.42 µM (active) and 1.31 µM (active)	2.98 µM (active) and 2.16 µM (active) and 1.85 µM (active)	2.66 µM (active) and 2.72 µM (active) and 1.65 µM (active)		inactive				
Cc1ccccc1C(OCCN(C)C)c1ccccc1 (stereo not given)	inactive		inactive and 61.1 µM (active) and 54.5 µM (active)	inactive and 61.1 µM (active) and 68.6 µM (active)	inactive	inactive				
NC(N)=O	inactive	inactive and 24.3 µM (active)	inactive and 17.2 µM (active)	inactive and 21.7 µM (active)	inactive	inactive				
CCCC(O)C(CC)CO (stereo not given)	inactive	inactive	inactive	inactive	inactive	inactive				
O=C(O)CCCCC(=O)O	inactive				inactive	inactive				
CC(=O)OCC(COC(C)=O)OC(C)=O	inactive	inactive	inactive	inactive	inactive	inactive				
COc1ccc2[nH]cc(CCNC(C)=O)c2c1	inactive	inactive	inactive	inactive	inactive	inactive				
CCCCOC(=O)CC(CC(=O)OCCCC)(OC(C)=O)C(=O)OCCCC	inactive		inactive	inactive and 54.5 µM (active)	inactive	inactive				
CCC1(c2ccccc2)C(=O)NCNC1=O	inactive				inactive	inactive				
NC(=O)c1ccccc1O	inactive	inactive	inactive	inactive	inactive	inactive				
O=NO	inactive	inactive	inactive	inactive	inactive	inactive				
CC(O)CO (stereo not given)	inactive	inactive	inactive	inactive and 61.1 µM (active)	inactive	inactive				
CC1(C)[C@@H]2CC[C@@]1(C)C(=O)C2	inactive	inactive	4.73 µM (active) and inactive	2.98 µM (active) and inactive	inactive	inactive				
O=C(O)c1cc(N=Nc2ccc(S(=O)(=O)Nc3ccccn3)cc2)ccc1O	inactive	inactive	inactive	inactive	inactive	inactive				
